{"source": "PubChem BioAssay (NCATS)", "note": "Several values for one entry are separate records, joined by “and”; a condition that tells them apart may be missing. Equal values may be shown once. Results filed as inconclusive are left out. A number with no mark means an inactive call. % is set by controls: 0 for no effect and ±100 for the full control effect."}
{"biological_target": "Retinoic acid receptor RXR-alpha (Homo sapiens) (UniProt P19793)", "sequence (P19793 whole entry, looked up)": "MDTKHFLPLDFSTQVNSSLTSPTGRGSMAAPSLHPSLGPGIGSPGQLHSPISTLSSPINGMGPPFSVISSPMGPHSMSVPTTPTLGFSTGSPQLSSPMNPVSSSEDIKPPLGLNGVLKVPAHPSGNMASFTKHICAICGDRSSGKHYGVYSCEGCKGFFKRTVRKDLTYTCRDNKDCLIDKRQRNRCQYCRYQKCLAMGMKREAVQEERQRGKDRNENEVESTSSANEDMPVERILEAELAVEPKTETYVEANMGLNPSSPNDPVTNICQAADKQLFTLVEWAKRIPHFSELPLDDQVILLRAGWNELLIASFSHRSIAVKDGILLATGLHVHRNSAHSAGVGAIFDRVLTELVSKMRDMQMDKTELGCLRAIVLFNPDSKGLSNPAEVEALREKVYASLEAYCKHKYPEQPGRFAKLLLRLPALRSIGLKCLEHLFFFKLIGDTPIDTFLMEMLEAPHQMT", "test": "qHTS assay for small molecule antagonists of retinoid X receptor alpha signaling (AID 588546; active = well fitted inhibition curve with a large enough effect in the signal ratio, with a control signal flat, not every such curve was filed as active; the % refers to the signal ratio)", "conditions": "HEK293T RXRa-UAS-bla, beta-lactamase ratio, antagonist mode", "outline": "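Beta-lactamase reporter inhibition, read as CCF4 fluorescence ratio (ex 405, em 460/530 nm) after 2 h at RT. HEK293T UAS-bla cells, 2500/well, were stimulated with 9-cis-RA at 500 or 100 nM final alongside test compound for 18 h at 37 C.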"}
{"smiles": "Brc1ccccc1", "max response": "-1.11% and -6.34%"}
{"smiles": "CCOP(=S)(OCC)SCSC(C)(C)C", "max response": "-12% and 0.279%"}
{"smiles": "C=C(C)C#N", "max response": "-5.47% and -20.9%"}
{"smiles": "CCSC(=O)Cl", "max response": "1.25%"}
{"smiles": "Cc1cccc([N+](=O)[O-])c1", "max response": "4.38% and -23.2%"}
{"smiles": "Nc1c(Cl)c(Cl)nc(C(=O)O)c1Cl", "max response": "-3.97% and -1.67% and -10.4%"}
{"smiles": "CC(C)(C)OOC(C)(C)C", "max response": "11.6%"}
{"smiles": "C=C(C)C(=O)OCC1CO1", "note": "(stereo unspecified)", "max response": "4.24%"}
{"smiles": "Cc1ccc([N+](=O)[O-])cc1C", "max response": "17.5% and -26.4%"}
{"smiles": "O=[N+]([O-])c1ccc(Cl)c(Cl)c1", "max response": "7.29%"}
{"smiles": "C=CC(=C)C", "max response": "-0.537%"}
{"smiles": "Cc1ccc2ccccc2c1", "max response": "-9.3%"}
{"smiles": "Nc1ccccc1Cl", "max response": "23.6%"}
{"smiles": "[O-][Br+2]([O-])O", "max response": "9.17% and 7.78%"}
{"smiles": "Clc1nc(Cl)nc(Nc2ccccc2Cl)n1", "max response": "8.47%"}
{"smiles": "OCC1CO1", "note": "(stereo unspecified)", "max response": "13.7% and -0.419%"}
{"smiles": "C=CCOC(=O)c1ccccc1N", "max response": "2.96%"}
{"smiles": "C=CC(N)=O", "max response": "17% and -9.44% and -5.75%"}
{"smiles": "CC(C)(c1ccccc1)c1ccc(O)cc1", "max response": "-3.65%"}
{"smiles": "CCN(CC)c1ccccc1", "max response": "4.5%"}
{"smiles": "S=C=Nc1cccc2ccccc12", "max response": "3.59%"}
{"smiles": "N#CCCCl", "max response": "15.2% and 9.43%"}
{"smiles": "O=NN(CCO)CCO", "max response": "16.4%"}
{"smiles": "Cc1ccccc1N", "max response": "13.9%"}
{"smiles": "C=CCOC(C)=O", "max response": "2.59%"}
{"smiles": "CCCC(=O)Cl", "max response": "15.7%"}
{"smiles": "NC(=S)Nc1ccccc1", "max response": "6.2% and -12.5% and -20.4%"}
{"smiles": "O=C(Cl)/C=C/C(=O)Cl", "max response": "-3.28%"}
{"smiles": "C=C(Cl)Cl", "max response": "-1.27%"}
{"smiles": "ClCBr", "max response": "-1.21%"}
{"smiles": "COc1ccc(C=O)cc1OC", "max response": "-9.7% and -21.1%"}
{"smiles": "C=CC(=O)OCC", "max response": "4.16%"}
{"smiles": "c1nc[nH]n1", "max response": "5.33%"}
{"smiles": "c1ccc2c(c1)CCCC2", "max response": "7.45%"}
{"smiles": "CCCSC(=O)Cl", "max response": "25.6%"}
{"smiles": "Clc1cccc(C(Cl)(Cl)Cl)n1", "max response": "0.436% and 2.35%"}
{"smiles": "O=NN(c1ccccc1)c1ccccc1", "max response": "-2.47% and 4.6%"}
{"smiles": "C1CCC2CCCCC2C1", "note": "(stereo unspecified)", "max response": "-5.58%"}
{"smiles": "CC(O)CCl", "note": "(stereo unspecified)", "max response": "-5.06% and 5.36%"}
{"biological_target": "Thyroid hormone receptor beta (Homo sapiens) (UniProt P10828)", "sequence (P10828 whole entry, looked up)": "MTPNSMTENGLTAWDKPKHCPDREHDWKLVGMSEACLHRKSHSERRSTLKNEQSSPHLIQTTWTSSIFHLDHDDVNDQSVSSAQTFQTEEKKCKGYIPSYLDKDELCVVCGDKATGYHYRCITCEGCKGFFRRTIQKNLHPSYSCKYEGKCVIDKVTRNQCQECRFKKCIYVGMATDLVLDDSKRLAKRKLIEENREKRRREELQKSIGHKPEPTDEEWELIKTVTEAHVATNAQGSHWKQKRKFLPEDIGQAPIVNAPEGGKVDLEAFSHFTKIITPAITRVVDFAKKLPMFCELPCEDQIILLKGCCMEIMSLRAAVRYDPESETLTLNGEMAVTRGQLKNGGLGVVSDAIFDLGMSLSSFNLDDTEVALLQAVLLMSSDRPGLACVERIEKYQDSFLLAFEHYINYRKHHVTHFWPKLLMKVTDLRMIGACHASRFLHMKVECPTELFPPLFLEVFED", "test": "qHTS assay for small molecule antagonists of thyroid hormone receptor beta signaling (AID 588547; active = well fitted inhibition curve with a large enough effect in the signal ratio, with a control signal flat, not every such curve was filed as active; the % refers to the signal ratio;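 note: cells stimulated with 0.4 nM T3 agonist during compound exposure; series mostly up to about 77 µM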)", "conditions": "TR-UAS-bla HEK293, beta-lactamase ratio, antagonist mode, 18 h", "outline": "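TR-UAS-bla GripTite HEK293 cells in 2% charcoal/dextran FBS medium were preincubated 4 h at 37 C, given compound (0.59 nM to 92 uM) plus 0.4 nM T3 (final) for 18 h, then CCF4 for 2 h at RT; Hill fit gave IC50.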"}
{"smiles": "Brc1ccccc1", "activity change % (negative = inhibition)": "-13.6% and -17.2%"}
{"smiles": "CCOP(=S)(OCC)SCSC(C)(C)C", "activity change % (negative = inhibition)": "-5% and -15.6%"}
{"smiles": "C=C(C)C#N", "activity change % (negative = inhibition)": "-13.7% and -1.19%"}
{"smiles": "CCSC(=O)Cl", "activity change % (negative = inhibition)": "-1.08%"}
{"smiles": "Nc1c(Cl)c(Cl)nc(C(=O)O)c1Cl", "activity change % (negative = inhibition)": "-17.9% and -15% and -2.55%"}
{"smiles": "CC(C)(C)OOC(C)(C)C", "activity change % (negative = inhibition)": "-4.91%"}
{"smiles": "C=C(C)C(=O)OCC1CO1", "note": "(stereo unspecified)", "activity change % (negative = inhibition)": "6.72%"}
{"smiles": "Cc1ccc([N+](=O)[O-])cc1C", "activity change % (negative = inhibition)": "13% and 10.3%"}
{"smiles": "O=[N+]([O-])c1ccc(Cl)c(Cl)c1", "activity change % (negative = inhibition)": "-4.24%"}
{"smiles": "C=CC(=C)C", "activity change % (negative = inhibition)": "3.52%"}
{"smiles": "Cc1ccc2ccccc2c1", "activity change % (negative = inhibition)": "0.181%"}
{"smiles": "Nc1ccccc1Cl", "activity change % (negative = inhibition)": "-4.52%"}
{"smiles": "Clc1ccc2ccccc2c1", "activity change % (negative = inhibition)": "-12%"}
{"smiles": "[O-][Br+2]([O-])O", "activity change % (negative = inhibition)": "6.91% and -5.45%"}
{"smiles": "Clc1nc(Cl)nc(Nc2ccccc2Cl)n1", "activity change % (negative = inhibition)": "11.4%"}
{"smiles": "OCC1CO1", "note": "(stereo unspecified)", "activity change % (negative = inhibition)": "-4.57% and 15.9%"}
{"smiles": "C=CCOC(=O)c1ccccc1N", "activity change % (negative = inhibition)": "-21.1%"}
{"smiles": "CC(C)(c1ccccc1)c1ccc(O)cc1", "activity change % (negative = inhibition)": "-5.71% and 17.9%"}
{"smiles": "CCN(CC)c1ccccc1", "activity change % (negative = inhibition)": "-7.69%"}
{"smiles": "S=C=Nc1cccc2ccccc12", "activity change % (negative = inhibition)": "-1.91%"}
{"smiles": "N#CCCCl", "activity change % (negative = inhibition)": "-2.7% and 7.92%"}
{"smiles": "O=NN(CCO)CCO", "activity change % (negative = inhibition)": "-10.8%"}
{"smiles": "Cc1ccccc1N", "activity change % (negative = inhibition)": "0.476% and 3.77%"}
{"smiles": "C=CCOC(C)=O", "activity change % (negative = inhibition)": "14.6%"}
{"smiles": "CCCC(=O)Cl", "activity change % (negative = inhibition)": "3.8%"}
{"smiles": "NC(=S)Nc1ccccc1", "activity change % (negative = inhibition)": "-7.36% and -1.01% and 3.6%"}
{"smiles": "O=C(Cl)/C=C/C(=O)Cl", "activity change % (negative = inhibition)": "2.64%"}
{"smiles": "C=C(Cl)Cl", "activity change % (negative = inhibition)": "-6%"}
{"smiles": "ClCBr", "activity change % (negative = inhibition)": "5.81%"}
{"smiles": "COc1ccc(C=O)cc1OC", "activity change % (negative = inhibition)": "2.18% and 12.7%"}
{"smiles": "C=CC(=O)OCC", "activity change % (negative = inhibition)": "-5%"}
{"smiles": "c1ccc2c(c1)CCCC2", "activity change % (negative = inhibition)": "3.81%"}
{"smiles": "CCCSC(=O)Cl", "activity change % (negative = inhibition)": "-14.3%"}
{"smiles": "Clc1cccc(C(Cl)(Cl)Cl)n1", "activity change % (negative = inhibition)": "-14.1% and -4.27%"}
{"smiles": "O=NN(c1ccccc1)c1ccccc1", "activity change % (negative = inhibition)": "-20.2% and 4.93%"}
{"smiles": "C1CCC2CCCCC2C1", "note": "(stereo unspecified)", "activity change % (negative = inhibition)": "10.1%"}
{"smiles": "CC(O)CCl", "note": "(stereo unspecified)", "activity change % (negative = inhibition)": "-4.17%"}
